Test results as given in PubChem BioAssay (EPA / NIEHS).
Where “and” joins values, the source holds several entries; their conditions need not be identical. Equal values may be shown once. Records with an inconclusive call do not appear. A structure can be active in one record and inactive in another. Calls of active or inactive are those of the source. How the source made its calls, unless noted: active means hit-call score of the fitted dose curve at least 0.9, where 1 is the maximum; inconclusive means response in the unintended direction; inactive means score below 0.9.

Read-out: not listed separately
Test: BSK_SAg_SRB: Viability Assessment in the BioMAP Diversity Plus: SAg Assay (AID 2283096; active means hit-call score of the fitted dose curve at least 0.9, where 1 is the maximum; inactive means score below 0.9;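 further: cells read one day after compound addition; hits may be either gain or loss of signal compared with DMSO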)
Settings: primary human HUVEC with PBMC
In short: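 SRB absorbance at 560 nm served as the viability read-out. Cells (HUVEC plus peripheral blood mononuclear cells) were TCA-fixed and stained 24 h post-dosing; activity fitted in both directions against DMSO controls.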

Compound | AC50 | outcome
CCN(Cc1c(F)cccc1Cl)c1c([N+](=O)[O-])cc(C(F)(F)F)cc1[N+](=O)[O-] | 11.4 µM (active) | 
C#CCOC(=O)[C@@H](C)Oc1ccc(Oc2ncc(Cl)cc2F)cc1 |  | inactive
Oc1ccc(C(c2ccc(O)cc2)C(Cl)(Cl)Cl)cc1 | 32.3 µM (active) | 
CN(C)C(=O)Nc1ccc(Cl)c(Cl)c1 |  | inactive
CC(C)(C)[C@@H](O)[C@@H](Cc1ccc(Cl)cc1)n1cncn1 |  | inactive
CCCCCCC(C)OC(=O)COc1nc(F)c(Cl)c(N)c1Cl (stereo not given) | 34.9 µM (active) | 
CCOC(=O)NCCOc1ccc(Oc2ccccc2)cc1 | 20 µM (active) | 
CC(=O)[C@H]1CC[C@H]2[C@@H]3CCC4=CC(=O)CC[C@]4(C)[C@H]3CC[C@]12C | 4.21 µM (active) | 
c1ccc2[nH]c(-c3cscn3)nc2c1 |  | inactive
S=C([S-])NCCNC(=S)[S-].[Mn+2] |  | inactive
CCCCCOC(=O)COc1cc(N2C(=O)C3=C(CCCC3)C2=O)c(F)cc1Cl |  | inactive

Molecular target: human CYP19A1, CYP19A1 (gene 1588) (UniProt P11511)
Test: NVS_ADME_hCYP19A1: NovaScreen (NVS) CYP450-related Enzyme Activity (ADME) Assay for human CYP19A1 (AID 2283098);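 on AC50: potency for inhibitors seen as loss of fluorescent enzyme signal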
Settings: not given
In short: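 Primary testing was in duplicate at a single 10 uM concentration, with actives followed up in concentration-response series. Fluorescence read-out of recombinant enzyme activity at 0.5 h, cell-free. Acetonitrile was the negative-control baseline.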

Chain of human CYP19A1, CYP19A1 (gene 1588) (P11511 whole entry, looked up): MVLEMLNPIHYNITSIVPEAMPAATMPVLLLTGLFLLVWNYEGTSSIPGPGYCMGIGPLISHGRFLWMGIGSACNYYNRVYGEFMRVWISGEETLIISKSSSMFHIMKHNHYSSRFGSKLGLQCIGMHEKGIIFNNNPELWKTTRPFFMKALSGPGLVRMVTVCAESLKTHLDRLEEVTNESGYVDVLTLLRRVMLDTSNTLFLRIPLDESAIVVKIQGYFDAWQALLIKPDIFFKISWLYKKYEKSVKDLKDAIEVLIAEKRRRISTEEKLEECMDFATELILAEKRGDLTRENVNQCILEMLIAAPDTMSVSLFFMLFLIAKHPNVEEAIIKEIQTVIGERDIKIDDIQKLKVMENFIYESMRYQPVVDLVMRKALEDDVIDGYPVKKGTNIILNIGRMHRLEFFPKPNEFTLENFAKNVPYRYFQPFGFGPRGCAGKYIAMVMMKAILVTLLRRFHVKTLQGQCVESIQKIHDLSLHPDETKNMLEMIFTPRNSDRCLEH

Compound | outcome | AC50
CCCOC(=O)c1ccc(C(=O)OCCC)nc1 | inactive | 
Oc1ccc(C(c2ccc(O)cc2)C(Cl)(Cl)Cl)cc1 | inactive | 
CC(=O)[C@H]1CC[C@H]2[C@@H]3CCC4=CC(=O)CC[C@]4(C)[C@H]3CC[C@]12C | inactive | 
S=C([S-])NCCNC(=S)[S-].[Mn+2] |  | 1.11 µM (active)

Molecular target: human CYP2A6, CYP2A6 (gene 1548) (UniProt P11509)
Test: NVS_ADME_hCYP2A6: NovaScreen (NVS) CYP450-related Enzyme Activity (ADME) Assay for human CYP2A6 (AID 2283099)
Settings: not given
In short: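 Fluorescent substrate turnover by recombinant CYP2A6 (insect cell source), 0.5 h read. Screen: 10 uM, duplicate; threshold hits (e.g. 30% inhibition) → singleton concentration-response, top 20 uM. Positive and negative controls on every plate.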

Chain of human CYP2A6, CYP2A6 (gene 1548) (P11509 whole entry, looked up): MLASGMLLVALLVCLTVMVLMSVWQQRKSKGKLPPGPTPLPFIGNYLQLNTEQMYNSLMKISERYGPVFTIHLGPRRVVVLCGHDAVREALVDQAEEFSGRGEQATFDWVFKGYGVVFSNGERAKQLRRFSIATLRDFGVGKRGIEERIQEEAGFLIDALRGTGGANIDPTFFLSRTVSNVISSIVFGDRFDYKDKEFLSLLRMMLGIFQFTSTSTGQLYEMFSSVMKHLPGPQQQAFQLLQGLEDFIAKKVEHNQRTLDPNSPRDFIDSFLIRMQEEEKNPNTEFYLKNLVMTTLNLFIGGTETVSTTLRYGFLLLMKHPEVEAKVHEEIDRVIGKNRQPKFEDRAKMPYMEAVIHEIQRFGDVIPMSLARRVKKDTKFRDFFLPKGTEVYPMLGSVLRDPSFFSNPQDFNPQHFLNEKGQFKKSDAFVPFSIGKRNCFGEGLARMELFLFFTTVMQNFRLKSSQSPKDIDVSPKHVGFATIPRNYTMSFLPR

Compound | outcome | AC50
O=C(O)c1ccccc1 | inactive | 
CSC(=O)c1cccc2nnsc12 |  | 1.22 µM (active)
N#CSCSc1nc2ccccc2s1 |  | 3.06 µM (active)
S=C([S-])NCCNC(=S)[S-].[Mn+2] | inactive | 

Molecular target: human CYP1A1, CYP1A1 (gene 1543) (UniProt P04798)
Test: NVS_ADME_hCYP1A1: NovaScreen (NVS) CYP450-related Enzyme Activity (ADME) Assay for human CYP1A1 (AID 2283100)
Settings: not given
In short: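 Recombinant hCYP1A1 + fluorogenic substrate, cell-free; 1 h; fluorescence read. Single-point 10 uM (duplicate) → concentration series, max 20 uM. Acetonitrile negative control.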

Chain of human CYP1A1, CYP1A1 (gene 1543) (P04798 whole entry, looked up): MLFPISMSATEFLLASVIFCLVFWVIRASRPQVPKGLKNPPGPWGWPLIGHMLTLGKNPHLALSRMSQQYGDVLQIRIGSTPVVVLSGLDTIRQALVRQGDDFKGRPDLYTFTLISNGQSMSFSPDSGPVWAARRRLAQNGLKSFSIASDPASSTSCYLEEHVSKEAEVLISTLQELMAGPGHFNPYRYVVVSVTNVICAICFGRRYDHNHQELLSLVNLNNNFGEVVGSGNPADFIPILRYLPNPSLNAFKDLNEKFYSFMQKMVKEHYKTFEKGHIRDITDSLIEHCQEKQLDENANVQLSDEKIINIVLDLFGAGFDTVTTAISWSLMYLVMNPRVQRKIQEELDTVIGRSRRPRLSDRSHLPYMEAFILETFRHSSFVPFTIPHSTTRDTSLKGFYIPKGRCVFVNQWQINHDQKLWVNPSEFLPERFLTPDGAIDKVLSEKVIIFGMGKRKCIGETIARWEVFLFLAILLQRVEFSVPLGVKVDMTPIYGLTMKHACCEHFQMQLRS

Compound | AC50
CC(C)CCCCCCc1ccc(O)cc1 | 10.7 µM (active)
C#CCOC(=O)[C@@H](C)Oc1ccc(Oc2ncc(Cl)cc2F)cc1 | 2.24 µM (active)
Oc1ccc(C(c2ccc(O)cc2)C(Cl)(Cl)Cl)cc1 | 10 µM (active)
c1ccc2[nH]c(-c3cscn3)nc2c1 | 4.65 µM (active)

Molecular target: human CYP1A2, CYP1A2 (gene 1544) (UniProt P05177)
Test: NVS_ADME_hCYP1A2: NovaScreen (NVS) CYP450-related Enzyme Activity (ADME) Assay for human CYP1A2 (AID 2283102);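 on AC50: fluorescence from turnover of a fluorogenic substrate by recombinant insect-cell CYP1A2; potency for inhibition since loss of fluorescence marks reduced CYP1A2 activity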
Settings: not given
In short: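 rec. hCYP1A2 (insect cells), cell-free; fluorogenic substrate; 0.5 h; FI read. Baseline = acetonitrile; signal loss = inhibition. 10 uM duplicate primary → conc. series for actives.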

Chain of human CYP1A2, CYP1A2 (gene 1544) (P05177 whole entry, looked up): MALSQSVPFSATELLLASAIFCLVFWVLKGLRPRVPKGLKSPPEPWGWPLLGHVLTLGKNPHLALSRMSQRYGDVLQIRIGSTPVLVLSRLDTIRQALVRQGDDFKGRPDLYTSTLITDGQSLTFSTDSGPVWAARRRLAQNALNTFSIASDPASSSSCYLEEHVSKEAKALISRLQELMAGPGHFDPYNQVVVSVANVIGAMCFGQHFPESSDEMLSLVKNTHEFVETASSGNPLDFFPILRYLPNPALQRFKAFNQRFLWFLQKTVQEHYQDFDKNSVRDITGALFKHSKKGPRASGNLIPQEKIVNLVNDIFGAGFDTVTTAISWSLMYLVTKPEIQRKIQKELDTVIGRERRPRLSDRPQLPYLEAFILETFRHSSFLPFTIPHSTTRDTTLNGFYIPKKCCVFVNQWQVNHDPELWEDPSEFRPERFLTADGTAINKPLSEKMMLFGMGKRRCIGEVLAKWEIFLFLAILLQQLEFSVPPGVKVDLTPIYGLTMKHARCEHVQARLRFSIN

Compound | outcome | AC50
CCOC(=O)C(C)Oc1ccc(Oc2nc3ccc(Cl)cc3o2)cc1 (stereo not given) | inactive | 
CSC(=O)c1cccc2nnsc12 |  | 0.653 µM (active)
CCOC(=O)[C@H](C)Oc1ccc(Oc2nc3ccc(Cl)cc3o2)cc1 | inactive | 
CCCN(CCC)c1c([N+](=O)[O-])cc(C(F)(F)F)c(N)c1[N+](=O)[O-] |  | 6.02 µM (active)
COC(=O)c1ccccc1S(=O)(=O)NC(=O)Nc1nc(OC(F)F)cc(OC(F)F)n1 |  | 5.43 µM (active)
N#CSCSc1nc2ccccc2s1 |  | 3.44 µM (active)
C#CCOC(=O)[C@@H](C)Oc1ccc(Oc2ncc(Cl)cc2F)cc1 |  | 1.64 µM (active)
CN(C)C(=O)Nc1ccc(Cl)c(Cl)c1 |  | 1.63 µM (active)
CCCCCCC(C)OC(=O)COc1nc(F)c(Cl)c(N)c1Cl (stereo not given) | inactive | 
c1ccc2[nH]c(-c3cscn3)nc2c1 |  | 2.47 µM (active)
S=C([S-])NCCNC(=S)[S-].[Mn+2] |  | 5.5 µM (active)
CCCCCOC(=O)COc1cc(N2C(=O)C3=C(CCCC3)C2=O)c(F)cc1Cl |  | 1.29 µM (active)

Molecular target: human CYP2D6, CYP2D6 (gene 1565) (UniProt P10635)
Test: NVS_ADME_hCYP2D6: NovaScreen (NVS) CYP450-related Enzyme Activity (ADME) Assay for human CYP2D6 (AID 2283107)
Settings: not given
In short: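 Insect-cell recombinant enzyme + fluorogenic substrate, cell-free; 1 h incubation; fluorescence intensity readout. Acetonitrile = neg. ctrl/baseline. Single-point 10 uM, duplicate; follow-up concentration series.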

Chain of human CYP2D6, CYP2D6 (gene 1565) (P10635 whole entry, looked up): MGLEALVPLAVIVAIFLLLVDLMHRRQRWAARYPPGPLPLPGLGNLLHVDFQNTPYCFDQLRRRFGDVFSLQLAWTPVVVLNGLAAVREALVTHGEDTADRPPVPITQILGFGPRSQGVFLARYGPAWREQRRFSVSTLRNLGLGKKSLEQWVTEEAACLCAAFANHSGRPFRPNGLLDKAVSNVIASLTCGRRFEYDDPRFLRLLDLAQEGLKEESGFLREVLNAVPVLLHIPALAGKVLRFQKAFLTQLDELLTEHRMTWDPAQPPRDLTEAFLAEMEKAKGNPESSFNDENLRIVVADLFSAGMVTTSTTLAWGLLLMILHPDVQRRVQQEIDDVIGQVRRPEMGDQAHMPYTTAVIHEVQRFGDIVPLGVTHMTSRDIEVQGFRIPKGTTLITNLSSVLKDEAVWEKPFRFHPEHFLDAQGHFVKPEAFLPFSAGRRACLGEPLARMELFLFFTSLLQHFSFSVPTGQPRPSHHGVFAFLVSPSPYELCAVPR

Compound | AC50
COc1nc(C)nc(NC(=O)NS(=O)(=O)c2ccccc2OCCCl)n1 | 1.07 µM (active)
CSC(=O)c1cccc2nnsc12 | 3.55 µM (active)
N#CSCSc1nc2ccccc2s1 | 1.99 µM (active) and 1.9 µM (active)
CCOC(=O)NCCOc1ccc(Oc2ccccc2)cc1 | 1.98 µM (active)

Molecular target: human CYP2C9, CYP2C9 (gene 1559) (UniProt P11712)
Test: NVS_ADME_hCYP2C9: NovaScreen (NVS) CYP450-related Enzyme Activity (ADME) Assay for human CYP2C9 (AID 2283108)
Settings: not given
In short: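 Fluorescence readout of CYP2C9 activity (SF9-expressed human enzyme) at 0.75 h. The primary screen used 10 uM in duplicate, with concentration-response follow-up for actives; acetonitrile was the negative control.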

Chain of human CYP2C9, CYP2C9 (gene 1559) (P11712 whole entry, looked up): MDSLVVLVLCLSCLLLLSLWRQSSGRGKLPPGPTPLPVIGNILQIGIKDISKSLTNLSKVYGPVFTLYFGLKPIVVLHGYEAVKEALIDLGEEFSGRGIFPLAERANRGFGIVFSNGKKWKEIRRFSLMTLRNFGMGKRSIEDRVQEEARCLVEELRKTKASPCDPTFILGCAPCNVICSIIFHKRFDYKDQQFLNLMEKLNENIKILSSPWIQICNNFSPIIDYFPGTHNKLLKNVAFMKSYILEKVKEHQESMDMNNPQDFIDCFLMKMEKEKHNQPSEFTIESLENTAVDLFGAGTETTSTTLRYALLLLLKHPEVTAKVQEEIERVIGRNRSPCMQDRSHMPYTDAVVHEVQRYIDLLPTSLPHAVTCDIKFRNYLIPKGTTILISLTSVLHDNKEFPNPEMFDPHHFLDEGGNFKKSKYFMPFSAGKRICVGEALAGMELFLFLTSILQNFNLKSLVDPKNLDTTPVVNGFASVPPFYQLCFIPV

Compound | AC50 | outcome
COC(=O)c1c(Cl)nn(C)c1S(=O)(=O)NC(=O)Nc1nc(OC)cc(OC)n1 | 2.89 µM (active) | 
CCCCC(CC)COC(=O)c1ccccc1C(=O)O (stereo not given) | 5.35 µM (active) | 
N#CSCSc1nc2ccccc2s1 | 1.77 µM (active) and 5.62 µM (active) | 
Oc1ccc(C(c2ccc(O)cc2)C(Cl)(Cl)Cl)cc1 | 2.08 µM (active) | 
CC(C)(C)[C@@H](O)[C@@H](Cc1ccc(Cl)cc1)n1cncn1 | 6.81 µM (active) | 
CCCCCCC(C)OC(=O)COc1nc(F)c(Cl)c(N)c1Cl (stereo not given) |  | inactive
CCOC(=O)NCCOc1ccc(Oc2ccccc2)cc1 | 10 µM (active) | 
CC(=O)[C@H]1CC[C@H]2[C@@H]3CCC4=CC(=O)CC[C@]4(C)[C@H]3CC[C@]12C | 7.34 µM (active) | inactive
S=C([S-])NCCNC(=S)[S-].[Mn+2] | 10 µM (active) | 
CCCCCOC(=O)COc1cc(N2C(=O)C3=C(CCCC3)C2=O)c(F)cc1Cl |  | inactive

Molecular target: Cytochrome P450 3A4 (Homo sapiens) (UniProt P08684)
Test: NVS_ADME_hCYP3A4: NovaScreen (NVS) CYP450-related Enzyme Activity (ADME) Assay for human CYP3A4 (AID 2283110)
Settings: not given
In short: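 Compounds screened in duplicate at 10 uM, with follow-up concentration-response for actives, against insect-cell-expressed recombinant enzyme. Activity read by fluorescence 0.33 h after dosing; loss of signal versus acetonitrile control indicates inhibition.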

Chain of Cytochrome P450 3A4 (Homo sapiens) (P08684 whole entry, looked up): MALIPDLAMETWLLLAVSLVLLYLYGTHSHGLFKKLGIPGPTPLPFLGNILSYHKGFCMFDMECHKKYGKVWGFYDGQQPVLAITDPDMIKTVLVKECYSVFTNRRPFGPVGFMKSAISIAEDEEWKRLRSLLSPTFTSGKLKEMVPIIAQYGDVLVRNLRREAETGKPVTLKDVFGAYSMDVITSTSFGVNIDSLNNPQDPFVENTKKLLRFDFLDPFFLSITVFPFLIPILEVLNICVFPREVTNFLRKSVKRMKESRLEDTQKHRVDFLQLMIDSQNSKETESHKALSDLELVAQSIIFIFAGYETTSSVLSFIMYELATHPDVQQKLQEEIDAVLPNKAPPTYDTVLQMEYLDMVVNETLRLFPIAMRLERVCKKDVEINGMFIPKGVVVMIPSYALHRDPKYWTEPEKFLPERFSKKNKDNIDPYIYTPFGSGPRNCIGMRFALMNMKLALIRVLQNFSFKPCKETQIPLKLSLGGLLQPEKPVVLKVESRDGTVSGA

Compound | outcome | AC50
CCC(O)=C1C(=O)CC(C(=O)O)CC1=O (stereo not given) | inactive | 
Oc1ccc(C(c2ccc(O)cc2)C(Cl)(Cl)Cl)cc1 |  | 7.75 µM (active)
CC(C)(C)[C@@H](O)[C@@H](Cc1ccc(Cl)cc1)n1cncn1 |  | 2.68 µM (active)
CCCCCCC(C)OC(=O)COc1nc(F)c(Cl)c(N)c1Cl (stereo not given) |  | 7.6 µM (active)
CC(=O)[C@H]1CC[C@H]2[C@@H]3CCC4=CC(=O)CC[C@]4(C)[C@H]3CC[C@]12C |  | 5.46 µM (active) and 2.77 µM (active)
